# Test results from ChEMBL document CHEMBL1961873, “Compounds: GSK PKIS; Assays: Nanosyn kinase panel” (2012).
# Assays:
# [1] = target: T1, Inhibitor of nuclear factor kappa-B kinase subunit epsilon (Homo sapiens) (UniProt Q14164); conditions: at 1 µM;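 also: reported values are averaged percent inhibition figures against human IKKε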
# T1 sequence (whole entry): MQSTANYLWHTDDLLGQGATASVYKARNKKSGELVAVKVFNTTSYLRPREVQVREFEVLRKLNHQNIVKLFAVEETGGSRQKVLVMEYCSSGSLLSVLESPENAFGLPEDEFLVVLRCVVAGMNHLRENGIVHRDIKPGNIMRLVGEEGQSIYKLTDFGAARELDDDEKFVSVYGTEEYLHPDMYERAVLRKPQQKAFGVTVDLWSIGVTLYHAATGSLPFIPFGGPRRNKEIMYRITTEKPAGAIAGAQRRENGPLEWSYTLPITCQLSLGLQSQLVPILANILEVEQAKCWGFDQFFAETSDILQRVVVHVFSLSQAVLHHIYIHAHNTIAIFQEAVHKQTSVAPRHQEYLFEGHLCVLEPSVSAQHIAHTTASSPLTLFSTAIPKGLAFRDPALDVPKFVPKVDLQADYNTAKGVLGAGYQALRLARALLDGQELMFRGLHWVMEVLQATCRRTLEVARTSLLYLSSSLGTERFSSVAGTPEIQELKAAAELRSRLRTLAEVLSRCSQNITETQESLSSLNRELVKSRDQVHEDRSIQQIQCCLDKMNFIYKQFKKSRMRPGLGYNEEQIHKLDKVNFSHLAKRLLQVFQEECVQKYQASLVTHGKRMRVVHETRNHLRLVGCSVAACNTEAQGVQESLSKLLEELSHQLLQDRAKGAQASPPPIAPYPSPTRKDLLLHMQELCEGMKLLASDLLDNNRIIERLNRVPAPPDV
# [2] = target: T2, Serine/threonine-protein kinase Nek1 (Homo sapiens) (UniProt Q96PY6); conditions: at 0.1 µM
# T2 sequence (whole entry): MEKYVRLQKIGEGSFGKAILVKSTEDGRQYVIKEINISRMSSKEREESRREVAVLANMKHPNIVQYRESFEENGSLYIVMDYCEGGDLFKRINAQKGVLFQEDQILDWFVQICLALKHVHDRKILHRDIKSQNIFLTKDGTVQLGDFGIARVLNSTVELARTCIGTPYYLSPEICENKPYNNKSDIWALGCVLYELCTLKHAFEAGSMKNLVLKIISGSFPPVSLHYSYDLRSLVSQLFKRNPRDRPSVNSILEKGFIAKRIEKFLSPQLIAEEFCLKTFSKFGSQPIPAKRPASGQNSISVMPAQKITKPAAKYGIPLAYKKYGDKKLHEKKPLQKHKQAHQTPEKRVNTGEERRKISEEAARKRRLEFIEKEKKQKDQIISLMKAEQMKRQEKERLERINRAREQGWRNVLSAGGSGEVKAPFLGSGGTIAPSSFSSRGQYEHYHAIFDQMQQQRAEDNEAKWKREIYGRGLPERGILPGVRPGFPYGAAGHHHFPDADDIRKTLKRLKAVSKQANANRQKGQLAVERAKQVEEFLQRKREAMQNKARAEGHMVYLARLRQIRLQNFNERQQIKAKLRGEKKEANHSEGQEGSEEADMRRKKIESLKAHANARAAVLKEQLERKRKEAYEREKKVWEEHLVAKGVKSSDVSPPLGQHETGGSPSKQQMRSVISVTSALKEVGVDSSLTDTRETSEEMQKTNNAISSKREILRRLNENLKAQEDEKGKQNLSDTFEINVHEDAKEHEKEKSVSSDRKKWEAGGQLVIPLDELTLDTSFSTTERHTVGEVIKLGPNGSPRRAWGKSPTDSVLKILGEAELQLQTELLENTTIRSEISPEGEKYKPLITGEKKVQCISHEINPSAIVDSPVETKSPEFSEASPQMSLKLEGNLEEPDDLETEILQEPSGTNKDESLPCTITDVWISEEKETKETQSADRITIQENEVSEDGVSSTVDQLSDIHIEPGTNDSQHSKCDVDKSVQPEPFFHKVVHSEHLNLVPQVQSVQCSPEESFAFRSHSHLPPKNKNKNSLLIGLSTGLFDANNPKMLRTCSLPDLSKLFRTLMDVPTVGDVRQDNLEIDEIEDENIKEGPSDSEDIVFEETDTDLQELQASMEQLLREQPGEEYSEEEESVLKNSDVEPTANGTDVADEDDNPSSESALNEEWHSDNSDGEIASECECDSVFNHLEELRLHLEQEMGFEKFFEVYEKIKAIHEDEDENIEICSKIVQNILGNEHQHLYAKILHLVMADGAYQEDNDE
# [3] = target: T2, Serine/threonine-protein kinase Nek1 (Homo sapiens); conditions: at 1 µM
# [4] = target: T3, Serine/threonine-protein kinase Nek2 (Homo sapiens) (UniProt P51955); conditions: at 0.1 µM
# T3 sequence (whole entry): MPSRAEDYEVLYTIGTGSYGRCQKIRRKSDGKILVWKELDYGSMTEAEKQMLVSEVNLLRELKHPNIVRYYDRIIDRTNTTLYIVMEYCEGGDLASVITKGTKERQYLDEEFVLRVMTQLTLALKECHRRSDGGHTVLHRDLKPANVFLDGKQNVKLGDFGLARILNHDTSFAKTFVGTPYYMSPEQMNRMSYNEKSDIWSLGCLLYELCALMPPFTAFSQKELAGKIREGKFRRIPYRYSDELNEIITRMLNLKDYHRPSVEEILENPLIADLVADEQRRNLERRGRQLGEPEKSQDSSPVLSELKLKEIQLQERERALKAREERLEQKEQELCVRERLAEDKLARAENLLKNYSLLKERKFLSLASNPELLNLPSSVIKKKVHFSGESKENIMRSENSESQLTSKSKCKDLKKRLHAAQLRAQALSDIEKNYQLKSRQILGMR
# [5] = target: T3, Serine/threonine-protein kinase Nek2 (Homo sapiens); conditions: at 1 µM
# [6] = target: Serine/threonine-protein kinase Nek6 (Homo sapiens) (UniProt Q9HC98); conditions: at 0.1 µM
# Chain of Serine/threonine-protein kinase Nek6 (Homo sapiens) (Q9HC98 whole entry): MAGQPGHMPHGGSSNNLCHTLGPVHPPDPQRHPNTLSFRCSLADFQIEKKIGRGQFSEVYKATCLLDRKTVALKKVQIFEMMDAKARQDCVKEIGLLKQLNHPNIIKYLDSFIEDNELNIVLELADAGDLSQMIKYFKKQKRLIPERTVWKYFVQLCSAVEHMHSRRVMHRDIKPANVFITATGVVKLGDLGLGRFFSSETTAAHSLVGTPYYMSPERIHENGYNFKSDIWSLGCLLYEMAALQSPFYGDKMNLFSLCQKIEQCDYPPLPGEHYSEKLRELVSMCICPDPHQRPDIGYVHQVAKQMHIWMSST
# [7] = target: Serine/threonine-protein kinase Nek6 (Homo sapiens) (UniProt Q9HC98); conditions: at 1 µM
# [8] = target: Serine/threonine-protein kinase Nek7 (Homo sapiens) (UniProt Q8TDX7); conditions: at 0.1 µM
# Chain of Serine/threonine-protein kinase Nek7 (Homo sapiens) (Q8TDX7 whole entry, looked up): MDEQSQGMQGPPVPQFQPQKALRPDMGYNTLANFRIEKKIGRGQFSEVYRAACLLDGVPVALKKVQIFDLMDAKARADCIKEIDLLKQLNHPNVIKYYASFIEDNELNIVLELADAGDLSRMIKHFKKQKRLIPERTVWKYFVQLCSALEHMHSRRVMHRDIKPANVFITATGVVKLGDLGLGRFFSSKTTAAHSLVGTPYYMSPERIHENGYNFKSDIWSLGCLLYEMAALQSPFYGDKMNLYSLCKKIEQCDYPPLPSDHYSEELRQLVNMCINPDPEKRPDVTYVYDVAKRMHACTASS
# [9] = target: Serine/threonine-protein kinase Nek7 (Homo sapiens) (UniProt Q8TDX7); conditions: at 1 µM
# [10] = target: T4, Serine/threonine-protein kinase Nek9 (Homo sapiens) (UniProt Q8TD19); conditions: at 0.1 µM
# T4 sequence (whole entry): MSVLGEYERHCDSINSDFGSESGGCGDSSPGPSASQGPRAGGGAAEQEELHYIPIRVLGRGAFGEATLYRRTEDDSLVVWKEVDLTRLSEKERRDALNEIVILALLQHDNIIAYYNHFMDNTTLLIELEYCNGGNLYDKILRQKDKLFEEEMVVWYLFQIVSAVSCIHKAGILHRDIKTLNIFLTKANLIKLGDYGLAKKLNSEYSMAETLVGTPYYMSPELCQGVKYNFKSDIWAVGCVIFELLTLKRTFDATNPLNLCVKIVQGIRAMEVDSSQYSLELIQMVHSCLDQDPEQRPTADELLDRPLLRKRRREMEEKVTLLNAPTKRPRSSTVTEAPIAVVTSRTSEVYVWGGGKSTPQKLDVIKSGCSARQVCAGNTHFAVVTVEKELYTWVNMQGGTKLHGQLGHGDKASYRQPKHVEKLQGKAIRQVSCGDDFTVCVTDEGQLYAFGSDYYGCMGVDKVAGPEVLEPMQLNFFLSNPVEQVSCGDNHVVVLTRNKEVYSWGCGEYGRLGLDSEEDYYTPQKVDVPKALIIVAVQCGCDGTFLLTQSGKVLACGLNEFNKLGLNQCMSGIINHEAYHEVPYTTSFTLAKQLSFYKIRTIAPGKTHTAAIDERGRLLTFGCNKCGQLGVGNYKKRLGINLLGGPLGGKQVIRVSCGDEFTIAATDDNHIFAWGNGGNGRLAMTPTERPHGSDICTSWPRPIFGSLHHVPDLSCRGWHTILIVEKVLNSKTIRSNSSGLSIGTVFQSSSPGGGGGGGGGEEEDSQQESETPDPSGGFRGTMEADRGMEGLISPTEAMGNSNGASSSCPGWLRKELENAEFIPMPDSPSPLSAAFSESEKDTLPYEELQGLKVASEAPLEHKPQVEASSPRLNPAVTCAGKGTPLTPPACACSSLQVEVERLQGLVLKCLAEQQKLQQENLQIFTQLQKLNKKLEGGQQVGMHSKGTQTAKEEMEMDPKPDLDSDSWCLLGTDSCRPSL
# [11] = target: T4, Serine/threonine-protein kinase Nek9 (Homo sapiens); conditions: at 1 µM
# [12] = target: Serine/threonine-protein kinase PLK1 (Homo sapiens) (UniProt P53350); conditions: at 0.1 µM
# Chain of Serine/threonine-protein kinase PLK1 (Homo sapiens) (P53350 whole entry): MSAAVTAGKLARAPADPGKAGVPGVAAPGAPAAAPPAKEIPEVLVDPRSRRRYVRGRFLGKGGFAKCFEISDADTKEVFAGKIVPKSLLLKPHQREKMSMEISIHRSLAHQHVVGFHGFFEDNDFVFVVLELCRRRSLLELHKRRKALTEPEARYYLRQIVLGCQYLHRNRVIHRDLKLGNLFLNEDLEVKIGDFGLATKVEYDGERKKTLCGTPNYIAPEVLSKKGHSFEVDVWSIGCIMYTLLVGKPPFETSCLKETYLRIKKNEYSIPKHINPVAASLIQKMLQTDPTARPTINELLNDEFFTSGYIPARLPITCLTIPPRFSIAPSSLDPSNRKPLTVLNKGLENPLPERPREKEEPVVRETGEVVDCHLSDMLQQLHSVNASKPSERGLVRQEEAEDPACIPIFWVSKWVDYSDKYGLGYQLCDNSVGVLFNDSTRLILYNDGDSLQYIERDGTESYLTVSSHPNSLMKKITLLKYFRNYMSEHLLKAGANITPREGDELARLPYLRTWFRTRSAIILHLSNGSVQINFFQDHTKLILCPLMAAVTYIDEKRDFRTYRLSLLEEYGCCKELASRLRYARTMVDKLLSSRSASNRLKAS
# [13] = target: Serine/threonine-protein kinase PLK1 (Homo sapiens) (UniProt P53350); conditions: at 1 µM
# [14] = target: T5, Dual specificity protein kinase TTK (Homo sapiens) (UniProt P33981); conditions: at 0.1 µM
# T5 sequence (whole entry): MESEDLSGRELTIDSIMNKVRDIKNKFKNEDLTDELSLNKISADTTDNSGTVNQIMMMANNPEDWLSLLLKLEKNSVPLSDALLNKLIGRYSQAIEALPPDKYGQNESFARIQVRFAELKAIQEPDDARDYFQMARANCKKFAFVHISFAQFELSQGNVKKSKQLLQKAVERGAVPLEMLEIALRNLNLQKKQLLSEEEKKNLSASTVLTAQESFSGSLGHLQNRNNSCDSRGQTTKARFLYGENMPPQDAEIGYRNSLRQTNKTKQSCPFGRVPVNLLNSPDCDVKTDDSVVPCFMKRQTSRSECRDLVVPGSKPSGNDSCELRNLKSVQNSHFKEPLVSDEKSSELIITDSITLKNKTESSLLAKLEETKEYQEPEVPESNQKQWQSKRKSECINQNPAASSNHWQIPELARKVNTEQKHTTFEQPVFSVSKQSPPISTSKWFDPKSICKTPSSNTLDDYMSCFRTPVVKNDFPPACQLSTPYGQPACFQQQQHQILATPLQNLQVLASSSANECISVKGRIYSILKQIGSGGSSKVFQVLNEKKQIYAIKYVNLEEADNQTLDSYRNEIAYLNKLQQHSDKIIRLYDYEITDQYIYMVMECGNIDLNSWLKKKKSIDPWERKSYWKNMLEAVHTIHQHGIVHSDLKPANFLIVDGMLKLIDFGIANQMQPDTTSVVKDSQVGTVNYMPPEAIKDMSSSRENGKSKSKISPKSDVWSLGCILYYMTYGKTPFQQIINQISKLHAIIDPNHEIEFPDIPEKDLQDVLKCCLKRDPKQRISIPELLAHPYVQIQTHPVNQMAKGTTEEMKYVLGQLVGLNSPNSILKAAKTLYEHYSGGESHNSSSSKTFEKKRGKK
# [15] = test system: T6, Receptor-type tyrosine-protein kinase FLT3 (Homo sapiens), P36888 [D835Y]; conditions: at 1 µM
# T6 sequence (whole entry): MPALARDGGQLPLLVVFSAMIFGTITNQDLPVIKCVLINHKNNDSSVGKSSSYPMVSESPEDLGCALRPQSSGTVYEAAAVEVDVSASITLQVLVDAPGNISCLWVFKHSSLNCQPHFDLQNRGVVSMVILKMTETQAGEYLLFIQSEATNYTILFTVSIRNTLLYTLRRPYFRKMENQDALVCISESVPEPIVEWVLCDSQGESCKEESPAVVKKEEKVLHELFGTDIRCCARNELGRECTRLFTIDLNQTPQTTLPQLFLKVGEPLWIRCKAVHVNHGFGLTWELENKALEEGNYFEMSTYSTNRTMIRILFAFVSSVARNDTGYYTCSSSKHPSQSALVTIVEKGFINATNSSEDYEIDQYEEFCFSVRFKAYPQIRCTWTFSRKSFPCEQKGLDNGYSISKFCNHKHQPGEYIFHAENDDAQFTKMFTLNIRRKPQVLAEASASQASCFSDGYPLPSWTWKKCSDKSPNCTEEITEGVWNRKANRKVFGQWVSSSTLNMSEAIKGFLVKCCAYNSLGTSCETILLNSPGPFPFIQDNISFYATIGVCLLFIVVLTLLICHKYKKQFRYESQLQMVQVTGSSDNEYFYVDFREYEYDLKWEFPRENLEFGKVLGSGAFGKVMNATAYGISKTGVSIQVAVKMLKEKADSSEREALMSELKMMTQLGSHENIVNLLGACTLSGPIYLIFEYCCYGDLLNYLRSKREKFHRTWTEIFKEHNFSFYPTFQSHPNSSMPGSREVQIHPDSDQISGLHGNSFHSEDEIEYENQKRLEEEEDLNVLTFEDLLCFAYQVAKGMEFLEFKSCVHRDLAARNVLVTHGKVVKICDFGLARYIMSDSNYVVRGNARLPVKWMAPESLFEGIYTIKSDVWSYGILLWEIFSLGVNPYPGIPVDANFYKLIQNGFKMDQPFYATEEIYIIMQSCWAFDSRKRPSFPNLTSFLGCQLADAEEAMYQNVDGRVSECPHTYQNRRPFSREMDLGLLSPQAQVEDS
# [16] = target: Vascular endothelial growth factor receptor 3 (Homo sapiens) (UniProt P35916); conditions: at 0.1 µM
# Chain of Vascular endothelial growth factor receptor 3 (Homo sapiens) (P35916 whole entry): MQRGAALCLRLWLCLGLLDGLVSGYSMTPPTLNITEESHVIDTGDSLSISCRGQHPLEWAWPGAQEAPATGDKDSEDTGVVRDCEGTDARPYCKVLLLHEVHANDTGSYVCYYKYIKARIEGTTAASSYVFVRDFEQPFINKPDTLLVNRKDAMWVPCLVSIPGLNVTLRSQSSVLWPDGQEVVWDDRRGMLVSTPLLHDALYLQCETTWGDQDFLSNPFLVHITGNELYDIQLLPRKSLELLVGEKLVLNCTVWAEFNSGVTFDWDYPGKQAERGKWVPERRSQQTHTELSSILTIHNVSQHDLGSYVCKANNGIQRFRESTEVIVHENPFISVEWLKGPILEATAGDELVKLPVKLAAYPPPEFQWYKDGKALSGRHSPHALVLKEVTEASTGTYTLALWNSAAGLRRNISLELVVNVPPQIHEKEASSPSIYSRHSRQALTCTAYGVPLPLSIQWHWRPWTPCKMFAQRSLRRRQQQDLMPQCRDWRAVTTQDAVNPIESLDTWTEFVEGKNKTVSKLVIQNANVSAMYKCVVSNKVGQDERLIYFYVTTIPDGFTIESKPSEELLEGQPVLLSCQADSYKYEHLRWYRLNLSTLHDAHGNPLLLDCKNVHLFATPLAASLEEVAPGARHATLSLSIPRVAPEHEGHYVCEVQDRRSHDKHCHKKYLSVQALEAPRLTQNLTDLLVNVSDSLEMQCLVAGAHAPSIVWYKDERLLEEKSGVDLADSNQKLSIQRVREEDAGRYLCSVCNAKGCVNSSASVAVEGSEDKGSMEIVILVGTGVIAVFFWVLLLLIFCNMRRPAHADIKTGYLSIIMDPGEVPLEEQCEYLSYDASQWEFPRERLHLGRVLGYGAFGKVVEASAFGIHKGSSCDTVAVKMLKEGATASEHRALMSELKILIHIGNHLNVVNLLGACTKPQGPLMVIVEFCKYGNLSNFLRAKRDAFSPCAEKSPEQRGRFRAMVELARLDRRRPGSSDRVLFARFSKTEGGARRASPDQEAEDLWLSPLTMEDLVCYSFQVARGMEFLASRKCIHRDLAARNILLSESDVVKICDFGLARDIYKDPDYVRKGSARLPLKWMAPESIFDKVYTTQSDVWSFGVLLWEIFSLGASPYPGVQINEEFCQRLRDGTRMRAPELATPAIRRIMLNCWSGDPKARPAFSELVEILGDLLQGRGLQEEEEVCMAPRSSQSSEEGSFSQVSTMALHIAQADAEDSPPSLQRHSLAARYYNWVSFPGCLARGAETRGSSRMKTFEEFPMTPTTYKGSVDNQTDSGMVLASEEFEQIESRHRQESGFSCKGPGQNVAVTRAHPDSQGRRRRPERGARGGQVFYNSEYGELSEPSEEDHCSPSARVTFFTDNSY
# [17] = target: Vascular endothelial growth factor receptor 3 (Homo sapiens) (UniProt P35916); conditions: at 1 µM
# [18] = target: Macrophage colony-stimulating factor 1 receptor (Homo sapiens) (UniProt P07333); conditions: at 0.1 µM
# Chain of Macrophage colony-stimulating factor 1 receptor (Homo sapiens) (P07333 whole entry): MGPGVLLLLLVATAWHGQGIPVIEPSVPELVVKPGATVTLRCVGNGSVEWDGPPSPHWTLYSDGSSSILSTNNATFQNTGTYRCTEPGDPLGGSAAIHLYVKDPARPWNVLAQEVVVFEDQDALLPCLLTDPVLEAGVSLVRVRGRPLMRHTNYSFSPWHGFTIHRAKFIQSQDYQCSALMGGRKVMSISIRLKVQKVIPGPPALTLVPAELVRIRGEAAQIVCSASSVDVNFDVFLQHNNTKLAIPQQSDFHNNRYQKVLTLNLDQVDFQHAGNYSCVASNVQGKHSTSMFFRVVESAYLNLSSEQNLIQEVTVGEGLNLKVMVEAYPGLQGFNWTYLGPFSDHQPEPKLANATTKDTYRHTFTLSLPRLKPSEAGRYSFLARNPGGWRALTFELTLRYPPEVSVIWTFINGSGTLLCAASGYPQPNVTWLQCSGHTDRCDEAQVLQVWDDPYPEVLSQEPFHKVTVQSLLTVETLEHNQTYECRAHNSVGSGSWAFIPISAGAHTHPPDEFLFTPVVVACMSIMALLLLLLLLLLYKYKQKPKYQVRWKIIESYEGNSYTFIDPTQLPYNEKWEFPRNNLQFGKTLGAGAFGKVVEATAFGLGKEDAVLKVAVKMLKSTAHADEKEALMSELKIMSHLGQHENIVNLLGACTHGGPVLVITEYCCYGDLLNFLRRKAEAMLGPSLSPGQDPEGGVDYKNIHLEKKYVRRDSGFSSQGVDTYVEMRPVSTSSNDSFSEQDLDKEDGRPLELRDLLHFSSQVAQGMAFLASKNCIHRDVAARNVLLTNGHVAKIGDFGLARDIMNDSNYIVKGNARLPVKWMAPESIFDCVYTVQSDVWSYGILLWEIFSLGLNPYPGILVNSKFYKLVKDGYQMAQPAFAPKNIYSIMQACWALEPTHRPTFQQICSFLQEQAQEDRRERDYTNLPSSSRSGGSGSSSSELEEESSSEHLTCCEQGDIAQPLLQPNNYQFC
# [19] = target: Macrophage colony-stimulating factor 1 receptor (Homo sapiens) (UniProt P07333); conditions: at 1 µM
# [20] = target: Tyrosine-protein kinase Fyn (Homo sapiens) (UniProt P06241); conditions: at 0.1 µM
# Chain of Tyrosine-protein kinase Fyn (Homo sapiens) (P06241 2-537 limits assumed): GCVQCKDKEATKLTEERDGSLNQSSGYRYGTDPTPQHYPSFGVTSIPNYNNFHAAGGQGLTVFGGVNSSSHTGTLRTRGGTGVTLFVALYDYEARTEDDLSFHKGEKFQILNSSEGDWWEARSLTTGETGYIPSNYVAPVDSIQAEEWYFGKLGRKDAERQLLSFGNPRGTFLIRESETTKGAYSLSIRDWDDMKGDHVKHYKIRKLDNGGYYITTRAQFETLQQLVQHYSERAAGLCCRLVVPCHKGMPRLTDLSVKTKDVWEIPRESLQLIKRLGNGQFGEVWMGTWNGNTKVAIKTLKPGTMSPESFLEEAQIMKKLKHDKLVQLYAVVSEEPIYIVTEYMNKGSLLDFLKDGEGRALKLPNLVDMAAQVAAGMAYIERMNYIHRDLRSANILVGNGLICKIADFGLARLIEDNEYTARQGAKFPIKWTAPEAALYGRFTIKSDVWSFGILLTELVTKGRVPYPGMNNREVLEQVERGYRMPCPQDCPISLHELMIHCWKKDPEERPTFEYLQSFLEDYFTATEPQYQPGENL
smiles,measurement,setting,value
NS(=O)(=O)c1ccc(Nc2ncc(-c3ccccc3)o2)cc1,inhibition,[1],5.67%
same,inhibition,[2],2.41%
same,inhibition,[3],5.75%
same,inhibition,[4],4.32%
same,inhibition,[5],4.17%
same,inhibition,[6],2.71%
same,inhibition,[7],1.65%
same,inhibition,[8],2.06%
same,inhibition,[9],2.65%
same,inhibition,[10],3.91%
same,inhibition,[11],5.13%
same,inhibition,[12],1.46%
same,inhibition,[13],3.33%
same,inhibition,[14],6.13%
same,inhibition,[15],21.6%
same,inhibition,[16],3.67%
same,inhibition,[17],9.2%
same,inhibition,[18],6.69%
same,inhibition,[19],32.5%
same,inhibition,[20],1.12%
